Screening data deposited in PubChem by several laboratories.
Rows were chosen to be rich in hits. Some 27% of all compounds tested hit in one or more screens of this group.
CYP2C19 act: human CYP2C19 activators, primary screen, biochemical, luminescence; recombinant CYP2C19, luciferin-H EGE luminescence; hits give high values; 0 = fully inhibited enzyme, 1 = untreated enzyme; Cytochrome P450 2C19 (Homo sapiens), P33261; activation factor at 5 µM; 96,000 tested, under 10 active;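 active = activation factor of at least 2 at 5 µM in the primary screen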;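 note: 0 = wells with 2.5 mM tranylcypromine and 1 = vehicle-only wells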
CYP2C9 act: human CYP2C9 activators, primary screen, biochemical, luminescence; Cytochrome P450 2C9 (Homo sapiens), P11712; recombinant CYP2C9, luciferin-H conversion; hits give high values; factor 1 = untreated enzyme, 0 = blocked; activation factor at 5 µM; 96,000 compounds, 1.4% hits;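 active = activation factor of 2 or more for CYP2C9 at a 5 µM dose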;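 note: 0 = sulfaphenazole-blocked wells and 1 = vehicle-only wells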
Cav32 inh: Cav3.2 calcium influx blockers – cell-based, Fluo-4 calcium fluorescence, FDSS, MLSMR library, primary screen | 100,000 compounds, 4% hits | Cav3.2-expressing cells; hits give low values | B-score at 10 µM | Voltage-dependent T-type calcium channel subunit alpha-1H (Homo sapiens), O95180;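 active = single-dose well whose peak fluorescence ratio is a statistical outlier from its plate by either plate-standardised score or position-corrected B-score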
CYP2C9 inh: blockers of cytochrome P450 2C9 activity – biochemical, luminescence, ADME assay, primary screen. 96,000 compounds, 20% hits. AID 777, 2007. P11712. inhibition, % at 5 µM. CYP2C9 Supersomes, luciferin-H conversion;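 active = blocking of liver enzyme CYP2C9 beyond about 50% at 5 µM, limit read from the data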
CYP2C19 inhib: blockers of cytochrome P450 2C19 activity – biochemical, luminescence, ADME assay, primary screen | inhibition, % at 5 µM | P33261 | 96,000 compounds, 21% hits | CYP2C19 Supersomes, luciferin-H EGE luminescence, 30 min | AID 778, 2007;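 active = CYP2C19 inhibition above a set limit at 5 µM in the primary screen, cut at about 50% in these data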;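 note: plate controls were negative control wells for no effect and 2.5 mM tranylcypromine positive control for full effect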
Numbers without * were called inactive.

What do the screens show for `CCOC(=O)C1CCCN(C(=O)C2CCCN(S(C)(=O)=O)C2)C1` (centres undefined)?
CYP2C19 act: 1.1; CYP2C9 act: 1.1; Cav32 inh: 0.11; CYP2C9 inh: -7; CYP2C19 inhib: -6

What do the screens show for `COc1ccc(N2CCN(C(=O)c3ccc(S(=O)(=O)N4CCOCC4)cc3)CC2)cc1`?
CYP2C19 act: 1; CYP2C9 act: 1; Cav32 inh: 0.88; CYP2C9 inh: 1; CYP2C19 inhib: 0

Results for O=C(c1cccc(F)c1)N1CCc2ccccc2C1 ?
CYP2C19 act: 0.3; CYP2C9 act: 0.9; Cav32 inh: 0.0068; CYP2C9 inh: 9; CYP2C19 inhib: 70*

How did COc1ccc(N2CCN(c3nc4ccccc4nc3NS(=O)(=O)c3ccccc3)CC2)cc1 do in these assays?
CYP2C19 act: 0.5; CYP2C9 act: 0; Cav32 inh: -4.2*; CYP2C9 inh: 98*; CYP2C19 inhib: 53*

Results for COc1ccccc1-n1c(SCC(=O)N2CCCCC2)nnc1-c1ccccc1O ?
CYP2C19 act: 0.7; CYP2C9 act: 0.7; Cav32 inh: 0.0038; CYP2C9 inh: 35; CYP2C19 inhib: 27

What do the screens show for `CCCCCCn1c(N2CCC(C(N)=O)CC2)nc2c1c(=O)[nH]c(=O)n2C`?
CYP2C19 act: 0.8; CYP2C9 act: 1; Cav32 inh: 1.7; CYP2C9 inh: -3; CYP2C19 inhib: 25

Results for CC1(C)CC(=O)C2=C(C1)OC(N)=C(C#N)C21C(=O)N2CCCc3cccc1c32 (centres undefined) ?
CYP2C19 act: 1; CYP2C9 act: 0.8; Cav32 inh: 0.05; CYP2C9 inh: 17; CYP2C19 inhib: -1

What do the screens show for `COc1cc(C(=O)Nc2ccccc2-c2nnn(CC(N)=O)n2)cc(OC)c1OC`?
CYP2C19 act: 1.2; CYP2C9 act: 0.2; Cav32 inh: -0.029; CYP2C9 inh: 78*; CYP2C19 inhib: -17

Results for CCc1nnc(SCC(=O)Nc2ccc(C(C)=O)cc2)nc1CC ?
CYP2C19 act: 0.3; CYP2C9 act: 0.6; Cav32 inh: 0.36; CYP2C9 inh: 40; CYP2C19 inhib: 74*

Results for CCOC(=O)c1c(N)sc2c(O)c(Br)ccc12 ?
CYP2C19 act: 0.7; CYP2C9 act: 0.3; Cav32 inh: 1.4; CYP2C9 inh: 73*; CYP2C19 inhib: 30

Results for CCOC(=O)c1c(CN2CCN(CCO)CC2)n(C)c2cc(Br)c(OC)cc12 ?
CYP2C19 act: 0.9; CYP2C9 act: 0.2; Cav32 inh: 0.7; CYP2C9 inh: 79*; CYP2C19 inhib: 9

What do the screens show for `COc1ccccc1NC(=O)CSc1nnc(C)n1Cc1ccccc1`?
CYP2C19 act: 0.5; CYP2C9 act: 1; Cav32 inh: 0.32; CYP2C9 inh: -3; CYP2C19 inhib: 52*

Results for CC1CC(C)CN(S(=O)(=O)c2cccc3cccnc23)C1 (centres undefined) ?
CYP2C19 act: 0.3; CYP2C9 act: 2.5*; Cav32 inh: -3.5; CYP2C9 inh: -155; CYP2C19 inhib: 68*

What do the screens show for `CC(Sc1nc(N(C)C)nc(N2CCOCC2)n1)C(=O)Nc1ccccc1` (centres undefined)?
CYP2C19 act: 0.1; CYP2C9 act: 0.1; Cav32 inh: -0.15; CYP2C9 inh: 92*; CYP2C19 inhib: 93*

Results for CCn1nnnc1SCC(=O)c1cccc(OC)c1 ?
CYP2C19 act: 0.2; CYP2C9 act: 0.6; Cav32 inh: 0.18; CYP2C9 inh: 42; CYP2C19 inhib: 76*

Results for CCOC(=O)c1c(NC(=O)CN2C(=O)c3ccccc3C2=O)sc(Cc2ccc3c(c2)OCO3)c1C ?
Cav32 inh: -1

Results for COc1ccc(S(=O)(=O)N2Cc3ccccc3CC2C(=O)O)cc1OC (centres undefined) ?
CYP2C19 act: 1; CYP2C9 act: 1.1; Cav32 inh: 2.2; CYP2C9 inh: -6; CYP2C19 inhib: -1

Results for COc1ccc(/C=N/NS(=O)(=O)c2ccc(C)cc2)cc1OC(=O)c1ccc(C)cc1 ?
CYP2C19 act: 1; CYP2C9 act: 0.1; Cav32 inh: -1.2; CYP2C9 inh: 88*; CYP2C19 inhib: 4

How did COC(=O)c1ccccc1S(=O)(=O)N(CCCN1CCOCC1)Cc1cccs1 do in these assays?
Cav32 inh: 0.52

What do the screens show for `Cc1c(Nc2nc3ccccc3nc2N2CCN(c3ccccc3)CC2)c(=O)n(-c2ccccc2)n1C`?
CYP2C19 act: 0.7; CYP2C9 act: 0.2; Cav32 inh: -2.5; CYP2C9 inh: 75*; CYP2C19 inhib: 35

Results for c1ccc(CN2CCC(Nc3nc(-c4ccccc4)nc4ccccc34)CC2)cc1 ?
CYP2C19 act: 0.4; CYP2C9 act: 0.1; Cav32 inh: 0.59; CYP2C9 inh: 86*; CYP2C19 inhib: 61*

How did CCOc1ccc(Nc2nc(NCCN3CCOCC3)nc(OC)n2)cc1 do in these assays?
CYP2C19 act: 1; CYP2C9 act: 0.9; Cav32 inh: 1.4; CYP2C9 inh: 7; CYP2C19 inhib: 0

What do the screens show for `Cn1c(CNc2ccc(Cl)cc2)nc2ccccc21`?
CYP2C19 act: 0; CYP2C9 act: 0.2; Cav32 inh: -2; CYP2C9 inh: 84*; CYP2C19 inhib: 98*

Results for Cc1ccc(C(=O)Nc2ccc3c(c2)OCO3)cc1S(=O)(=O)N1CCCC1 ?
CYP2C19 act: 0.5; CYP2C9 act: 0.4; Cav32 inh: -0.44; CYP2C9 inh: 58*; CYP2C19 inhib: 46

What do the screens show for `COC(=O)c1ccc(CSc2nnc(N)s2)cc1`?
CYP2C19 act: 0.3; CYP2C9 act: 0.7; Cav32 inh: -0.21; CYP2C9 inh: 26; CYP2C19 inhib: 74*

Results for COc1ccccc1NC(=O)C1CCN(c2ncccn2)CC1 ?
CYP2C19 act: 0.8; CYP2C9 act: 1.8; Cav32 inh: -0.27; CYP2C9 inh: -75; CYP2C19 inhib: 25

How did O=S(=O)(c1ccccc1)N(CC(O)Cn1c2ccccc2c2ccccc21)c1ccccc1 (centres undefined) do in these assays?
CYP2C19 act: 0.5; CYP2C9 act: 0.2; CYP2C9 inh: 79*; CYP2C19 inhib: 50

What do the screens show for `O=c1c2ccccc2nc(-c2ccccc2)n1Cc1ccco1`?
CYP2C19 act: 0.9; CYP2C9 act: 0.8; Cav32 inh: -0.22; CYP2C9 inh: 23; CYP2C19 inhib: 9

What do the screens show for `CC(C)NC(=O)C1CC(=O)N(c2ccc(F)c(Cl)c2)C1` (centres undefined)?
CYP2C19 act: 0.7; CYP2C9 act: 1.5; Cav32 inh: 2.8; CYP2C9 inh: -49; CYP2C19 inhib: 27

Results for O=C(NC1(C(F)(F)F)C(=O)Nc2c1c(=O)[nH]c(=O)n2-c1ccccc1)c1cccnc1 (centres undefined) ?
CYP2C19 act: 0.9; CYP2C9 act: 0.9; Cav32 inh: -3.6; CYP2C9 inh: 14; CYP2C19 inhib: 12
